Laboratory results from PubChem BioAssay (NCATS).
Records with an inconclusive call do not appear. Entries that show only a call come without a potency. The source made the active and inactive calls. Calls come from the whole dose curve; as a rule, active = well fitted curve in the direction sought with a large enough effect; inconclusive = small, poorly fitted or top-dose-only effect, or another doubt; inactive = no such curve, though single readings can be large; an effect the other way counts as inactive or inconclusive.

Columns and labels:
[1] = S16 Schwann cell PMP22 intronic element firefly luciferase assay (AID 624032); note: nearly all actives have a fitted effect of over 30% in size
Summary of the method: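 Rat S16 Schwann cells stably carrying a PMP22 intronic element-driven Fluc reporter were seeded overnight, then exposed to compounds for 24 h at 37 °C. Luminescence was normalized to PTC124 (positive control) and DMSO (0% activity).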

[2] = test system: AA1029; experiment: qHTS profiling for inhibitors of Plasmodium falciparum proliferation (AID 504749); note: nearly all actives have a fitted effect of over 60% in size; conditions: P. falciparum in erythrocytes, SYBR Green DNA, 72 h; series mostly up to 28.7 µM
Summary of the method: (§1)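 Quantitative HTS: compounds pinned into medium, infected erythrocytes added (0.3% parasitemia, 2.5% hematocrit), 72 h culture at 37 C under 5% CO2. Saponin/Triton lysis with SYBR Green I, overnight RT, then fluorescence read.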

[3] = test system: AS120; experiment: as above; conditions: P. falciparum in erythrocytes, SYBR Green DNA, 72 h; series mostly up to 28.7 µM
Summary of the method: as §1

[4] = test system: ATS95; experiment: as above; conditions: P. falciparum in erythrocytes, SYBR Green DNA, 72 h; series mostly up to 28.7 µM
Summary of the method: as §1

[5] = test system: CP217; experiment: as above; conditions: P. falciparum in erythrocytes, SYBR Green DNA, 72 h; series mostly up to 28.7 µM
Summary of the method: as §1

[6] = test system: CP247; experiment: as above; conditions: P. falciparum in erythrocytes, SYBR Green DNA, 72 h; series mostly up to 28.7 µM
Summary of the method: as §1

[7] = test system: CP256; experiment: as above; conditions: P. falciparum in erythrocytes, SYBR Green DNA, 72 h; series mostly up to 28.7 µM
Summary of the method: as §1

[8] = test system: CP260; experiment: as above; conditions: P. falciparum in erythrocytes, SYBR Green DNA, 72 h; series mostly up to 28.7 µM
Summary of the method: as §1

[9] = test system: CP265; experiment: as above; conditions: P. falciparum in erythrocytes, SYBR Green DNA, 72 h; series mostly up to 28.7 µM
Summary of the method: as §1

[10] = test system: CP266; experiment: as above; conditions: P. falciparum in erythrocytes, SYBR Green DNA, 72 h; series mostly up to 28.7 µM
Summary of the method: as §1

[11] = test system: CP297; experiment: as above; conditions: P. falciparum in erythrocytes, SYBR Green DNA, 72 h; series mostly up to 28.7 µM
Summary of the method: as §1

[12] = test system: CP335; experiment: as above; conditions: P. falciparum in erythrocytes, SYBR Green DNA, 72 h; series mostly up to 28.7 µM
Summary of the method: as §1

[13] = test system: DIV14; experiment: as above; conditions: P. falciparum in erythrocytes, SYBR Green DNA, 72 h; series mostly up to 28.7 µM
Summary of the method: as §1

[14] = test system: GB4; experiment: as above; conditions: P. falciparum in erythrocytes, SYBR Green DNA, 72 h; series mostly up to 28.7 µM
Summary of the method: as §1

[15] = test system: P93_24; experiment: as above; conditions: P. falciparum in erythrocytes, SYBR Green DNA, 72 h; series mostly up to 28.7 µM
Summary of the method: as §1

[16] = test system: P94_40; experiment: as above; conditions: P. falciparum in erythrocytes, SYBR Green DNA, 72 h; series mostly up to 28.7 µM
Summary of the method: as §1

[17] = test system: PC15; experiment: as above; conditions: P. falciparum in erythrocytes, SYBR Green DNA, 72 h; series mostly up to 28.7 µM
Summary of the method: as §1

[18] = test system: SC27B; experiment: as above; conditions: P. falciparum in erythrocytes, SYBR Green DNA, 72 h; series mostly up to 28.7 µM
Summary of the method: as §1

[19] = test system: TAB109; experiment: as above; conditions: P. falciparum in erythrocytes, SYBR Green DNA, 72 h; series mostly up to 28.7 µM
Summary of the method: as §1

[20] = test system: TAB165; experiment: as above; conditions: P. falciparum in erythrocytes, SYBR Green DNA, 72 h; series mostly up to 28.7 µM
Summary of the method: as §1
Potency is the fitted concentration of half-maximal effect.

With `COC(=O)C1C(OC(=O)c2ccccc2)CC2CCC1N2C` (stereo not given) the Potency [1] was “inactive”, the Potency [2] was “inactive” and the Potency [3] was “inactive”. The Potency [4] was “inactive”, the Potency [5] was “inactive” and the Potency [6] was “inactive”. The Potency [7] was “inactive”, the Potency [8] was “inactive” and the Potency [9] was “inactive”. The Potency [10] was “inactive”, the Potency [11] was “inactive” and the Potency [12] was “inactive”. The Potency [13] was “inactive”, the Potency [14] was “inactive” and the Potency [15] was “inactive”. For the same molecule, the Potency [16] was “inactive”, the Potency [17] was “inactive” and the Potency [18] was “inactive”. The Potency [19] was “inactive” and the Potency [20] was “inactive”.

With `C=C1CC2C(CC[C@]3(C)C(=O)CCC23)[C@]2(C)C=CC(=O)C=C12` (stereo not given in full) the Potency [1] was 11400 nM (active), the Potency [2] was “inactive” and the Potency [3] was “inactive”. The Potency [4] was “inactive”, the Potency [5] was “inactive” and the Potency [6] was “inactive”. The Potency [7] was “inactive”, the Potency [9] was “inactive” and the Potency [10] was “inactive”. The Potency [11] was “inactive”, the Potency [13] was “inactive” and the Potency [14] was “inactive”. For the same molecule, the Potency [15] was “inactive”, the Potency [16] was “inactive” and the Potency [17] was “inactive”. The Potency [18] was “inactive”, the Potency [19] was “inactive” and the Potency [20] was “inactive”.

With `CCN(CC)C(=O)N[C@@H]1C=C2c3cccc4[nH]cc(c34)C[C@H]2N(C)C1` the Potency [1] was “inactive”, the Potency [3] was 12600 nM (active) and the Potency [9] was 10000 nM (active). The Potency [10] was “inactive”, the Potency [13] was 13500 nM (active) and the Potency [14] was 8490 nM (active). For the same molecule, the Potency [15] was 7940 nM (active), the Potency [16] was 8910 nM (active) and the Potency [20] was 12600 nM (active).

For `C#CC1(O)C=CC2C3CCC4=CC(=O)CCC4C3CCC21CC` (stereo not given), the Potency [1] was 6420 nM (active), the Potency [3] was “inactive” and the Potency [5] was “inactive”. For the same molecule, the Potency [6] was 6310 nM (active), the Potency [13] was 6750 nM (active) and the Potency [17] was 11200 nM (active).

In the case of `COC(C(=O)C(O)C(C)O)C1Cc2cc3cc(OC4CC(OC5CC(O)C(OC)C(C)O5)C(OC(C)=O)C(C)O4)c(C)c(O)c3c(O)c2C(=O)C1OC1CC(OC2CC(OC3CC(C)(O)C(OC(C)=O)C(C)O3)C(O)C(C)O2)C(O)C(C)O1` (stereo not given), the Potency [1] is reported as “inactive”, the Potency [2] is reported as 794 nM (active) and the Potency [3] is reported as 794 nM (active). The Potency [4] was 708 nM (active), the Potency [5] was 1780 nM (active) and the Potency [6] was 1780 nM (active). For the same molecule, the Potency [7] was 2510 nM (active), the Potency [8] was 126 nM (active) and the Potency [9] was 2240 nM (active). For the same molecule, the Potency [11] was 4260 nM (active), the Potency [12] was 338 nM (active) and the Potency [13] was 2390 nM (active). The Potency [14] was 2130 nM (active), the Potency [15] was 794 nM (active) and the Potency [16] was 708 nM (active). The Potency [17] was 2240 nM (active), the Potency [18] was 1000 nM (active) and the Potency [19] was 794 nM (active). For the same molecule, the Potency [20] was 794 nM (active).

With `CN(C)[C@@H](Cc1ccccc1)c1ccccc1` the Potency [1] was “inactive”, the Potency [3] was “inactive” and the Potency [4] was “inactive”. For the same molecule, the Potency [5] was “inactive”, the Potency [6] was 10000 nM (active) and the Potency [7] was “inactive”. The Potency [8] was “inactive”, the Potency [9] was “inactive” and the Potency [10] was “inactive”. For the same molecule, the Potency [12] was “inactive”, the Potency [16] was “inactive” and the Potency [17] was “inactive”. The Potency [18] was “inactive”, the Potency [19] was “inactive” and the Potency [20] was “inactive”.

For `CC(CO)NC(=O)C1C=C2c3cccc4[nH]cc(c34)CC2N(C)C1` (stereo not given), the Potency [1] was “inactive”, the Potency [2] was “inactive” and the Potency [3] was “inactive”. The Potency [4] was “inactive”, the Potency [5] was “inactive” and the Potency [6] was “inactive”. The Potency [7] was “inactive”, the Potency [8] was “inactive” and the Potency [9] was “inactive”. The Potency [10] was “inactive”, the Potency [11] was “inactive” and the Potency [12] was “inactive”. For the same molecule, the Potency [14] was “inactive”, the Potency [15] was “inactive” and the Potency [16] was “inactive”. The Potency [17] was “inactive”, the Potency [18] was “inactive” and the Potency [19] was “inactive”. The Potency [20] was “inactive”.

In the case of `CC(=O)O[C@H]1C[C@H](O[C@H]2[C@@H](O)CC(O[C@H]3[C@@H](O)C[C@H](O[C@H]4CC[C@@]5(C)[C@H](CC[C@@H]6[C@@H]5CC[C@]5(C)[C@@H](C7=CC(=O)OC7)CC[C@]65O)C4)O[C@@H]3C)O[C@@H]2C)O[C@H](C)[C@H]1O[C@@H]1O[C@H](CO)[C@@H](O)[C@H](O)[C@H]1O` (stereo not given in full), the Potency [2] is reported as “inactive”, the Potency [3] is reported as “inactive” and the Potency [4] is reported as “inactive”. For the same molecule, the Potency [5] was “inactive”, the Potency [6] was “inactive” and the Potency [7] was “inactive”. The Potency [8] was “inactive”, the Potency [9] was “inactive” and the Potency [10] was “inactive”. For the same molecule, the Potency [11] was “inactive”, the Potency [12] was “inactive” and the Potency [14] was “inactive”. The Potency [15] was “inactive”, the Potency [16] was “inactive” and the Potency [18] was “inactive”. For the same molecule, the Potency [20] was “inactive”.

For `CCCC(C)C1(CC)C(=O)NC(=S)NC1=O` (stereo not given), the Potency [1] was “inactive”, the Potency [2] was “inactive” and the Potency [3] was “inactive”. For the same molecule, the Potency [4] was “inactive”, the Potency [5] was “inactive” and the Potency [6] was “inactive”. The Potency [7] was “inactive”, the Potency [8] was “inactive” and the Potency [9] was “inactive”. For the same molecule, the Potency [10] was “inactive”, the Potency [11] was “inactive” and the Potency [12] was “inactive”. For the same molecule, the Potency [13] was “inactive”, the Potency [14] was “inactive” and the Potency [15] was “inactive”. For the same molecule, the Potency [16] was “inactive”, the Potency [17] was “inactive” and the Potency [18] was “inactive”. The Potency [19] was “inactive” and the Potency [20] was “inactive”.

For `CC(=O)[C@H]1CC[C@H]2C3CC[C@H]4C[C@H](O)CC[C@]4(C)C3CC[C@]12C` (stereo not given in full), the Potency [1] was “inactive”, the Potency [2] was “inactive” and the Potency [3] was “inactive”. The Potency [4] was “inactive”, the Potency [5] was “inactive” and the Potency [6] was “inactive”. For the same molecule, the Potency [7] was “inactive”, the Potency [9] was “inactive” and the Potency [10] was “inactive”. The Potency [11] was “inactive”, the Potency [12] was “inactive” and the Potency [13] was “inactive”. The Potency [14] was “inactive”, the Potency [15] was “inactive” and the Potency [16] was “inactive”. The Potency [17] was “inactive”, the Potency [18] was “inactive” and the Potency [19] was “inactive”. For the same molecule, the Potency [20] was “inactive”.

With `C[C@@H](N)[C@@H](O)c1ccc(O)c(O)c1` the Potency [2] was “inactive”, the Potency [3] was “inactive” and the Potency [4] was “inactive”. For the same molecule, the Potency [5] was “inactive”, the Potency [6] was “inactive” and the Potency [7] was “inactive”. For the same molecule, the Potency [8] was “inactive”, the Potency [9] was “inactive” and the Potency [10] was “inactive”. For the same molecule, the Potency [11] was “inactive”, the Potency [12] was “inactive” and the Potency [13] was “inactive”. The Potency [14] was “inactive”, the Potency [15] was “inactive” and the Potency [16] was “inactive”. The Potency [17] was “inactive”, the Potency [18] was “inactive” and the Potency [19] was “inactive”. For the same molecule, the Potency [20] was “inactive”.

In the case of `CC(C)=CC1C(C(=O)OCc2coc(Cc3ccccc3)c2)C1(C)C` (stereo not given), the Potency [1] is reported as “inactive”, the Potency [2] is reported as “inactive” and the Potency [4] is reported as “inactive”. The Potency [5] was “inactive”, the Potency [6] was “inactive” and the Potency [8] was “inactive”. The Potency [10] was “inactive”, the Potency [11] was “inactive” and the Potency [12] was “inactive”. For the same molecule, the Potency [13] was “inactive”, the Potency [14] was “inactive” and the Potency [15] was “inactive”. For the same molecule, the Potency [16] was “inactive”, the Potency [17] was “inactive” and the Potency [19] was “inactive”.
